# In the library only some 2.9% were active in any assay of this set; here they are far more common.
# Mtb hypoxia inh = PubChem AID 1159583. M. tuberculosis hypoxia-regulated fluorescent reporter, fluorescence. fluorescence inhibition, % (concentration not given with the values). hit rate 0.1% among 300,000; in the data active means fluorescence inhibition mostly above about 23%, no sharp cut-off; inactive means mostly below about 17%
# BioA inh = M. tuberculosis BioA enzyme inhibitors, primary screen, biochemical, plate reader, single point, HTS | AID 602481, 2012 | hit rate 0.096% among 360,000 | 7,8-diaminopelargonic acid synthase BioA (Mycobacterium tuberculosis) | inhibition, % at 9.99 µM | purified M. tuberculosis BioA enzyme; in the data active means inhibition above about 40%
# FadD28 FP inh = inhibitors of FadD28 bisubstrate probe binding, primary screen, biochemical, fluorescence polarization, single point; Mycobacterium tuberculosis FadD28 fatty-acid-AMP ligase; hit rate 0.22% among 360,000; inhibition, % at 12.5 µM; AID 588549, 2011; in the data active means inhibition above about 8.5%, passing the limit was not always enough
# GDH-TPI counter-1 = GDH-TPI coupling enzyme inhibitors, primary screen, artefact control for M. tuberculosis FBA inhibitor project, biochemical, absorbance, full deck. GDH-TPI coupled enzyme counterscreen, NADH absorbance. inhibition, % at 4.8 µM. hit rate 1.2% among 360,000; in the data active means inhibition above about 30%
# Mtb FBA inh = Mtb FBA enzyme inhibitors, primary screen, biochemical, fluorescence, strain H37Rv | purified M. tuberculosis FBA, fluorescence read-out | inhibition, % at 1 µM | Fructose-bisphosphate aldolase (Mycobacterium tuberculosis (strain ATCC 25618 / H37Rv)), … | hit rate 2.3% among 360,000
# Target sequence (P9WQA3 whole entry, looked up): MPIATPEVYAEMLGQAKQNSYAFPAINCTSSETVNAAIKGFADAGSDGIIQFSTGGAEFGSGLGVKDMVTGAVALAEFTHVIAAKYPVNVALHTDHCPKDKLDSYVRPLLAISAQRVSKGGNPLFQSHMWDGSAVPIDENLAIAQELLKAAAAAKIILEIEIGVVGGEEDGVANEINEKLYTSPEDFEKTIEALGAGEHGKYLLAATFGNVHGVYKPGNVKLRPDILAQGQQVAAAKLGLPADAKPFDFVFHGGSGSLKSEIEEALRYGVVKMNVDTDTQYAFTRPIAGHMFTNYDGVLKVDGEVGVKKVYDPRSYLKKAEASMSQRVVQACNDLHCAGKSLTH
# Mtb FBA inh conf = M. tuberculosis aldolase blockers, biochemical, fluorescence, strain H37Rv, confirmation | hit rate 78% among 5,600 | inhibition, % at 1 µM | shares compounds with Mtb FBA inh | purified M. tuberculosis FBA, fluorescence read-out
# GDH-TPI counter-2 = GDH-TPI coupling enzyme inhibitors, artefact control for M. tuberculosis FBA inhibitor project, biochemical, fluorescence, high throughput; GDH-TPI coupled enzyme counterscreen; shares compounds with Mtb FBA inh; hit rate 81% among 5,600; inhibition, % at 1 µM; in the data active means inhibition above about 10%
# GDH-TPI DR = GDH-TPI coupling enzyme inhibitors, dose response, artefact control for M. tuberculosis FBA inhibitor project, biochemical, fluorescence, IC50. hit rate 79% among 170. AID 652145, 2013. IC50, µM. GDH-TPI coupled enzyme assay, artifact counterscreen. shares compounds with Mtb FBA inh; call rule not given here
# Hits are given with their value; – = inactive; · = no result shown; + = active, no number. Unless noted, no stated cut-off is given here; in the data, active means inhibition above about 27%; inactive means the rest.
SMILES,Mtb hypoxia inh,BioA inh,FadD28 FP inh,GDH-TPI counter-1,Mtb FBA inh,Mtb FBA inh conf,GDH-TPI counter-2,others
COc1ccc(OC)c(/C=C/C(=O)Nc2cccc(S(=O)(=O)N3CCCC3)c2)c1,–,·,–,–,30,49,43,
O=C(NCc1ccco1)c1ccc(S(=O)(=O)N2CCOCC2)cc1,–,–,–,–,–,·,·,
CO[C@@H]1CN(C)C(=O)c2ccc(NC(=O)C3CCCC3)cc2OC[C@@H](C)NC[C@@H]1C,·,–,·,·,·,·,·,
O=c1c(-c2ccc(Cl)cc2)coc2c(CN3CCOCC3)c(O)ccc12,·,–,–,–,30,30,19,
CC1(C)CC(=O)C2=C(C1)N(CCN1CCOCC1)C1=C(C(=O)CC(C)(C)C1)C2c1ccc(Cl)cc1,–,–,–,–,36,–,–,GDH-TPI DR=4.6
O=C(c1cc(-c2ccco2)nc2ccccc12)N1CCN(Cc2ccccc2)CC1,–,–,–,–,49.7,137.8,147.7,
CN1c2ccc(-c3cccc(F)c3)cc2[C@@H]2[C@@H](CCN2C(=O)C2CC2)[C@H]1CO,·,–,·,·,·,·,·,
CCCC#Cc1ccc2c(c1)O[C@@H](CN(C)CC1CCOCC1)[C@@H](C)CN([C@H](C)CO)S2(=O)=O,·,–,·,·,·,·,·,
CC(C)CNC(=O)COC(=O)c1cc(Cl)cc(Cl)c1N,–,–,–,–,78.2,+,+,
CCOC(=O)Nc1nnc(-c2ccccc2OC)s1,·,–,–,–,42.2,137.4,98.1,
COc1ccc2cc3cc(C(=O)N4CCCC(C)C4)oc3nc2c1 (stereo not given),–,–,–,–,–,·,·,
CN(CC(=O)Nc1cccc(F)c1)C(=O)c1cc(-c2ccco2)nc2ccccc12,–,·,–,–,75,+,170,
COc1ccc(-c2cc3nc4c(c(=O)n3[nH]2)CCC4)cc1,–,·,–,–,38.4,150.8,129.4,
CCCc1cc(=O)oc2cc(C)cc(OCC(=O)NCCN3CCOCC3)c12,–,–,–,–,67,–,–,
O=C(C1CCOCC1)N1C[C@@H]2[C@H](c3ccccc31)[C@H](CO)N2C(=O)c1ccccc1,·,–,·,·,·,·,·,
C=CCOc1ccc2c(CC)cc(=O)oc2c1C,–,–,–,–,40.8,+,164.4,
C[C@@H]1CN([C@@H](C)CO)C(=O)Cc2cc(NC(=O)Cn3cnnn3)ccc2O[C@@H]1CN(C)S(C)(=O)=O,·,–,·,·,·,·,·,
CCCCc1c(O)n2c(nc3ccccc32)[nH]c1=O,·,–,–,–,–,·,·,
CN1C(=O)CSc2ccc(NC(=O)NCc3ccc(F)cc3)cc21,–,·,–,–,–,·,·,
O=C(Cc1ccc([N+](=O)[O-])cc1)OCc1ccc([N+](=O)[O-])cc1,–,·,·,–,–,·,·,
Cc1cc(C)n2ncc(C(=O)NCc3cccnc3)c2n1,·,–,–,–,42,43,42,
O=S(=O)(c1ccccc1)c1nc(-c2ccco2)oc1NCCCN1CCOCC1,·,–,–,–,–,·,·,
COc1ccc(CCNc2oc(-c3ccccc3OC)nc2C#N)cc1OC,–,–,–,–,86.2,96.0,69.6,
Nc1c(C(=O)Nc2nccs2)sc2nc(-c3cccs3)cc(C(F)(F)F)c12,–,·,–,–,42,39,28,
Cc1oc(/N=C/c2ccc(O)cc2O)c(C#N)c1C,·,·,–,–,71,+,+,
SMILES,Mtb hypoxia inh,BioA inh,FadD28 FP inh,GDH-TPI counter-1,Mtb FBA inh,Mtb FBA inh conf,GDH-TPI counter-2,others
N#Cc1nc(-c2ccco2)oc1NCCCN1CCOCC1,–,·,–,–,56.1,+,+,
Cc1c(C)c2ccc(OCC(=O)N3C[C@H]4C[C@@H](C3)c3cccc(=O)n3C4)cc2oc1=O,·,–,–,–,59.9,–,–,
O=C(NN=CC=NNC(=O)c1ccco1)c1ccco1,–,·,·,·,·,·,·,
CN(C)c1ccc(C=NNC(=S)NCc2ccccc2)cc1,–,·,·,·,·,·,·,
Cn1c(=O)c2nc(-c3ccccc3)c(-c3ccccc3)nc2n(C)c1=O,–,·,–,–,44,81,78,
CCCNC(=O)C[C@@H]1CC[C@@H]2[C@H](COc3ccc(NC(=O)Nc4cccc(C)c4)cc3C(=O)N2C)O1,·,–,·,·,·,·,·,
CCC(C)[C@H](NC(=O)C1CC(=O)N(c2ccc3c(c2)OCCO3)C1)C(=O)NC1CCCC1 (stereo not given in full),–,–,–,–,–,·,·,
O=C(C1=CC(c2ccc3c(c2)OCO3)CC(OCc2ccc(CO)cc2)O1)N1CCOCC1 (stereo not given),–,·,·,·,·,·,·,
CCS(=O)(=O)Nc1ccc2c(c1)C(=O)N(C)[C@@H]1CC[C@@H](CC(=O)NCc3ccccc3F)O[C@H]1CO2,·,–,·,·,·,·,·,
CC1=NCCc2c1[nH]c1cc(O)ccc21,–,–,–,–,74.0,93.7,47.9,
O=C(CNC(=O)c1ccccc1C(F)(F)F)NN=Cc1cccs1,–,·,·,·,·,·,·,
CCCCc1cc(=O)oc2cc(C)cc(OCC(=O)NCc3ccccn3)c12,–,–,–,–,64,47,39,
CCCCCC(=O)Nc1c(-c2ccc(OC)cc2)c(=O)c2ccccc2n1C,–,–,–,–,28.1,128.3,104.4,
O=C(Nc1ncc(Cc2ccccc2)s1)C1=NCCN1,–,–,–,–,65.2,93.0,77.3,
O=C(C[C@@H]1C=C[C@@H](NC(=O)NC2CCCCC2)[C@@H](CO)O1)NCc1ccc(F)cc1,·,–,·,·,·,·,·,
S=C(c1ccc(OCc2ccccc2)cc1)N1CCCC1,–,–,–,–,30.4,–,–,GDH-TPI DR=–
COCCCNC(=O)CCc1c(C)nc2c(c(C)nn2-c2ccc(C)cc2)c1C,–,–,–,–,56.3,71.5,77.1,
COc1ccccc1C(=O)N1C[C@@H]2[C@H](c3ccccc31)[C@H](CO)N2C(=O)Cc1cccnc1,·,–,·,·,·,·,·,
CO[C@@H]1CN(C)C(=O)c2ccc(NC(=O)C3CCC3)cc2OC[C@H](C)N(Cc2ccncc2)C[C@H]1C,·,–,·,·,·,·,·,
CN(C)c1cccc(C(=O)OCc2cc(=O)oc3cc(O)ccc23)c1,–,–,–,–,54.6,+,+,
C#CCOCCOCCOCCNc1nc(N2CCN(C(=O)C(CCC(=O)O)n3cc(C(N)Cc4ccc(O)cc4)nn3)CC2)nc(N2CCN(C(=O)C(C(C)CC)n3cc(C(N)Cc4ccc(O)cc4)nn3)CC2)n1 (stereo not given),–,·,·,·,·,·,·,
CCn1c2ccccc2c2cc(NC(=O)CNCc3ccccc3OC)ccc21,–,–,–,–,–,·,·,
